Laboratory results from PMC7862700, “An all-to-all approach to the identification of sequence-specific readers for epigenetic DNA modifications on cytosine”.

Experiments:
Test in all cases: DAPPL (digital affinity profiling via proximity ligation, sequencing); 10 mM Tris-HCl pH 7.5, 50 mM NaCl, 1 mM DTT, 4% glycerol, room temperature, 30 min; GST-TFs on glutathione beads, 16-mer random dsDNA library, 0.1% formaldehyde crosslink after washing; high values mean tight binding
FEV = molecular target: T1, FEV (Homo sapiens, UniProt Q99581 1-238); conditions: protein: recombinant; tags: N-terminal GST; dsDNA, one strand shown
T1 sequence: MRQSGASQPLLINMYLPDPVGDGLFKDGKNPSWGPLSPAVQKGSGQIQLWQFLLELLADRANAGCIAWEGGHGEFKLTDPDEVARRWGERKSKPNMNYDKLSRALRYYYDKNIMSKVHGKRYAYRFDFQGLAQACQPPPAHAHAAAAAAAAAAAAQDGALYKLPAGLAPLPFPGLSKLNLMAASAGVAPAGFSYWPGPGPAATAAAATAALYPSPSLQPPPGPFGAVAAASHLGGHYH
Outline: (§1)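 Binding signal is given per hexamer as its read frequency for a factor divided by its frequency in the tag-only sample. GST-fused human transcription factors were expressed in yeast, captured on glutathione beads, barcoded with DNA and pooled with that sample, then incubated with 200 nmole of a 16-mer random double-stranded DNA library in Tris/NaCl/DTT/glycerol buffer for 30 min at room temperature. The pools were then washed, crosslinked, proximity-ligated, amplified by PCR and sequenced on an Illumina NextSeq500.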

ETV5 = ETV5 (Homo sapiens, UniProt P41161 1-510); conditions: protein: recombinant; tags: N-terminal GST; dsDNA, one strand shown
Outline: as §1

HSF1 = HSF1 (Homo sapiens, UniProt Q00613 1-529); conditions: protein: recombinant; tags: N-terminal GST; chain copies: 3; dsDNA, one strand shown
Outline: as §1

SPIC = molecular target: T2, SPIC (Homo sapiens, UniProt Q8N5J4 1-248); conditions: protein: recombinant; tags: N-terminal GST; dsDNA, one strand shown
T2 sequence: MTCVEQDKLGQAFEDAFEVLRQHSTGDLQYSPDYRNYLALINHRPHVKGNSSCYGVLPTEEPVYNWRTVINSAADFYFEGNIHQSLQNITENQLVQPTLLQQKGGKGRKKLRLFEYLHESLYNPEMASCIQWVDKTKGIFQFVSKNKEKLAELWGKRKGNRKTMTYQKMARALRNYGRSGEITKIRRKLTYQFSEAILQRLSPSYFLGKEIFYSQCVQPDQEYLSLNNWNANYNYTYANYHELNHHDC
Outline: as §1

ELF4 = ELF4 (Homo sapiens, UniProt Q99607 1-663); conditions: protein: recombinant; tags: N-terminal GST; dsDNA, one strand shown
Outline: as §1

ELK4 = molecular target: T3, ELK4 (Homo sapiens, UniProt P28324-2 1-405); conditions: protein: recombinant; tags: N-terminal GST; dsDNA, one strand shown
T3 sequence: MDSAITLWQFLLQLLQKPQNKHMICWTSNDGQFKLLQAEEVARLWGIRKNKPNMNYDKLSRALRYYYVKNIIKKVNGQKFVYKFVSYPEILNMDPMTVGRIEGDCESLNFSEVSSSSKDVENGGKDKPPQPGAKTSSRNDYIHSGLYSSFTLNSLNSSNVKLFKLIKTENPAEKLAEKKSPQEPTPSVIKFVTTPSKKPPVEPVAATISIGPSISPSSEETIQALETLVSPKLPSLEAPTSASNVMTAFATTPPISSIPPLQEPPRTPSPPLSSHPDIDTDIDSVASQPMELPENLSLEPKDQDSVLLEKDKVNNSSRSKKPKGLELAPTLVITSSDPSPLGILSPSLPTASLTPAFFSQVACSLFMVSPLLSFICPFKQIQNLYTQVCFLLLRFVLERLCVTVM
Outline: as §1

ETV2 = molecular target: T4, ETV2 (Homo sapiens, UniProt O00321 1-342); conditions: protein: recombinant; tags: N-terminal GST; dsDNA, one strand shown
T4 sequence: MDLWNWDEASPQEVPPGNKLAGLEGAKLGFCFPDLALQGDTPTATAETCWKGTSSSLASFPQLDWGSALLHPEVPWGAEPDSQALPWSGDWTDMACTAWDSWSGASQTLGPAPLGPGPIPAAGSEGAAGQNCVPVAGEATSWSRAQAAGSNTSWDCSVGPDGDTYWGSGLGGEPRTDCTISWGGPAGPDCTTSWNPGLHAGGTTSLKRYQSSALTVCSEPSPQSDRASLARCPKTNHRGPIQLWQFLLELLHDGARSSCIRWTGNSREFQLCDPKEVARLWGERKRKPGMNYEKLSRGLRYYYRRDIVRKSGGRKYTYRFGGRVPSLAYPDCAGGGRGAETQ
Outline: as §1

ELF3 = molecular target: T5, ELF3 (Homo sapiens, UniProt P78545 1-371); conditions: protein: recombinant; tags: N-terminal GST; dsDNA, one strand shown
T5 sequence: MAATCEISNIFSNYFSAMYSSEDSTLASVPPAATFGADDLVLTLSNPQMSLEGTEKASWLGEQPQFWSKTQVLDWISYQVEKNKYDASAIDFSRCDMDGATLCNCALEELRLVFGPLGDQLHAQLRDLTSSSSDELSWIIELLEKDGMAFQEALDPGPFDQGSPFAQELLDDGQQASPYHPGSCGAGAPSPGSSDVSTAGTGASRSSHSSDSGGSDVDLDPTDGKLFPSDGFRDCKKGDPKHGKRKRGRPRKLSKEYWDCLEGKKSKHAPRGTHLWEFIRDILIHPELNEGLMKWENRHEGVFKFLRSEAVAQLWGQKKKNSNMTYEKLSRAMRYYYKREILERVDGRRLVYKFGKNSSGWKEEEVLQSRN
Outline: as §1

CRX = CRX (Homo sapiens, UniProt O43186 1-299); conditions: protein: recombinant; tags: N-terminal GST; dsDNA, one strand shown
Outline: as §1

ETV1 = ETV1 (Homo sapiens, UniProt P50549 1-477); conditions: protein: recombinant; tags: N-terminal GST; dsDNA, one strand shown
Outline: as §1

ERF = molecular target: T6, ERF (Homo sapiens, UniProt P50548 1-548); conditions: protein: recombinant; tags: N-terminal GST; dsDNA, one strand shown
T6 sequence: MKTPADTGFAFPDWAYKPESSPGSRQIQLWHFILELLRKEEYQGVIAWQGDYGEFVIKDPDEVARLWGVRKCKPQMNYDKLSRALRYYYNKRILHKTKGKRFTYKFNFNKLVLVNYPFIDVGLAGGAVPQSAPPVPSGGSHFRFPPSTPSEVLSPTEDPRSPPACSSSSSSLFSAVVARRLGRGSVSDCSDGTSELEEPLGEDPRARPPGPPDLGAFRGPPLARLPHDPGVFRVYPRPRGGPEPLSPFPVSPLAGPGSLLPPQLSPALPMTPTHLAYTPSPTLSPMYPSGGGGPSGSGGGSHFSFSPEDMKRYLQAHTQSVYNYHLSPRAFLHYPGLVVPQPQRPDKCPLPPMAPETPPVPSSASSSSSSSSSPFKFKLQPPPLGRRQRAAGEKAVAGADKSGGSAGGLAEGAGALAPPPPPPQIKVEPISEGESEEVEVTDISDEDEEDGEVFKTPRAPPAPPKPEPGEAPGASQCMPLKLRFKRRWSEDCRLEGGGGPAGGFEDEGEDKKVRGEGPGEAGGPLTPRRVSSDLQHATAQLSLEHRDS
Outline: as §1

ETV3L = molecular target: T7, ETV3L (Homo sapiens, UniProt Q6ZN32 1-361); conditions: protein: recombinant; tags: N-terminal GST; dsDNA, one strand shown
T7 sequence: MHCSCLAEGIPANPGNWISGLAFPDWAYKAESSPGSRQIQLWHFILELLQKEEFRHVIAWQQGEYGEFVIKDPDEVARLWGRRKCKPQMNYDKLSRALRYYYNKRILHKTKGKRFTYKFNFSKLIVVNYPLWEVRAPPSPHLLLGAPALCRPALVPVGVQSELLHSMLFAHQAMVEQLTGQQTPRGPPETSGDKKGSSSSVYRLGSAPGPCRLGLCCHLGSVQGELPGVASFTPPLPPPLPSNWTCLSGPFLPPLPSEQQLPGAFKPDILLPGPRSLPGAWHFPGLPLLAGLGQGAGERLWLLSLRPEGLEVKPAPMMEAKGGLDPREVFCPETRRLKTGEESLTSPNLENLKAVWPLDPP
Outline: as §1

ETS2 = molecular target: T8, ETS2 (Homo sapiens, UniProt P15036 1-469); conditions: protein: recombinant; tags: N-terminal GST; dsDNA, one strand shown
T8 sequence: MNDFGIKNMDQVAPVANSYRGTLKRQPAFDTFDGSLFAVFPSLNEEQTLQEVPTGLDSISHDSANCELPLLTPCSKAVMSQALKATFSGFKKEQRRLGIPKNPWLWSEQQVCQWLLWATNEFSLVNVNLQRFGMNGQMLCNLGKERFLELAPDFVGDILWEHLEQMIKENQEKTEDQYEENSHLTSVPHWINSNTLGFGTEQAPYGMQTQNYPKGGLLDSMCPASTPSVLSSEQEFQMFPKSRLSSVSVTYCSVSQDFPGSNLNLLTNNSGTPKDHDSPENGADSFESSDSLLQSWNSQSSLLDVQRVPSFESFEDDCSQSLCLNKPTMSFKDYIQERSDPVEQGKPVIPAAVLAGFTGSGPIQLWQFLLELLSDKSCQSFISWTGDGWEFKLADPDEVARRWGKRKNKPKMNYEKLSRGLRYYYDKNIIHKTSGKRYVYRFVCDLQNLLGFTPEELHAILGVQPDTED
Outline: as §1

SPDEF = molecular target: T9, SPDEF (Homo sapiens, UniProt O95238 1-335); conditions: protein: recombinant; tags: N-terminal GST; dsDNA, one strand shown
T9 sequence: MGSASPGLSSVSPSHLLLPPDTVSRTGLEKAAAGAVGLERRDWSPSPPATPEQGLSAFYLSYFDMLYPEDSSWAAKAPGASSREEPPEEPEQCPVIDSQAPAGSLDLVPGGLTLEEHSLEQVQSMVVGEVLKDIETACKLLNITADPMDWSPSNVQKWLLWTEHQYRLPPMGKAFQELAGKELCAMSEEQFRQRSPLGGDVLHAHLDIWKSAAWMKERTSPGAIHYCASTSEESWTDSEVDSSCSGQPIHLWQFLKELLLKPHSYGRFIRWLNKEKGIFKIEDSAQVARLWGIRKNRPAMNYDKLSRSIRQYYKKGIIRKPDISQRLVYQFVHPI
Outline: as §1

ETV7 = molecular target: T10, ETV7 (Homo sapiens, UniProt Q9Y603 1-341); conditions: protein: recombinant; tags: N-terminal GST; dsDNA, one strand shown
T10 sequence: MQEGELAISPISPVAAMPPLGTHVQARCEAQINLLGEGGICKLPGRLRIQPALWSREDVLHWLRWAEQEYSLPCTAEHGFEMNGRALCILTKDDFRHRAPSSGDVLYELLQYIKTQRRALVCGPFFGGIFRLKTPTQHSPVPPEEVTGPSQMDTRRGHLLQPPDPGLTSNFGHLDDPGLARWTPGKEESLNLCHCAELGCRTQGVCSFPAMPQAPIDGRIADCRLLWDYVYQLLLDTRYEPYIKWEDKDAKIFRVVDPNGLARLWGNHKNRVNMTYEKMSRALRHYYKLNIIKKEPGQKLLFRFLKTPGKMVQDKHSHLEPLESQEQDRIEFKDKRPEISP
Outline: as §1

ELF5 = molecular target: T11, ELF5 (Homo sapiens, UniProt Q9UKW6-2 1-255); conditions: protein: recombinant; tags: N-terminal GST; dsDNA, one strand shown
T11 sequence: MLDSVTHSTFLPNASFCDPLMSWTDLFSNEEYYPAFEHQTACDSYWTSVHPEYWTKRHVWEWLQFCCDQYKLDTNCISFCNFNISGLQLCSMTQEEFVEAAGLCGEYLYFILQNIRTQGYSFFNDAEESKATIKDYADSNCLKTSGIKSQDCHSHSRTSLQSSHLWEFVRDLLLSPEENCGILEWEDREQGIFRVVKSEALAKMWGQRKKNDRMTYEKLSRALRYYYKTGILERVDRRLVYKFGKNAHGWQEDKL
Outline: as §1

ETV3 = molecular target: T12, ETV3 (Homo sapiens, UniProt P41162-2 1-143); conditions: protein: recombinant; tags: N-terminal GST; dsDNA, one strand shown
T12 sequence: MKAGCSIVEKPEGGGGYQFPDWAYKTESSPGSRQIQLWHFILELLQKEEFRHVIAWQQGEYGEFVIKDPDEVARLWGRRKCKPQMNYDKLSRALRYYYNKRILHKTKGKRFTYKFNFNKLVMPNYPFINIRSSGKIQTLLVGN
Outline: as §1

ETV6 = ETV6 (Homo sapiens, UniProt P41212 1-452); conditions: protein: recombinant; tags: N-terminal GST; dsDNA, one strand shown
Outline: as §1

Chain of HSF1 (Q00613 whole entry): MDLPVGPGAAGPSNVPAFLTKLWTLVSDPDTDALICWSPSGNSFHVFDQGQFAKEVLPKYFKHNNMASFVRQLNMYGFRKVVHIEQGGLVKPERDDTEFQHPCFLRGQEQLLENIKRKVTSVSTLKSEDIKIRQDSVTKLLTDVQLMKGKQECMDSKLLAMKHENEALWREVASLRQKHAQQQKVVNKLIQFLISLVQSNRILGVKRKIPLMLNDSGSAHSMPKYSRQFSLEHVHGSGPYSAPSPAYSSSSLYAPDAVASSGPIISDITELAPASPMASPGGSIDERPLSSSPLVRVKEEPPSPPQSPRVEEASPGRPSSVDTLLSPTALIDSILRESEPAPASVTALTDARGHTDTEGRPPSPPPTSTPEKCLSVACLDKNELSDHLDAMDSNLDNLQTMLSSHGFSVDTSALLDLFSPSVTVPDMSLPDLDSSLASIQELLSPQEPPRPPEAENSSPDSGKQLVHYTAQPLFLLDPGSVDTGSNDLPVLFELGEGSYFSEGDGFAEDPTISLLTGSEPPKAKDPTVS
Chain of ELF4 (Q99607 whole entry): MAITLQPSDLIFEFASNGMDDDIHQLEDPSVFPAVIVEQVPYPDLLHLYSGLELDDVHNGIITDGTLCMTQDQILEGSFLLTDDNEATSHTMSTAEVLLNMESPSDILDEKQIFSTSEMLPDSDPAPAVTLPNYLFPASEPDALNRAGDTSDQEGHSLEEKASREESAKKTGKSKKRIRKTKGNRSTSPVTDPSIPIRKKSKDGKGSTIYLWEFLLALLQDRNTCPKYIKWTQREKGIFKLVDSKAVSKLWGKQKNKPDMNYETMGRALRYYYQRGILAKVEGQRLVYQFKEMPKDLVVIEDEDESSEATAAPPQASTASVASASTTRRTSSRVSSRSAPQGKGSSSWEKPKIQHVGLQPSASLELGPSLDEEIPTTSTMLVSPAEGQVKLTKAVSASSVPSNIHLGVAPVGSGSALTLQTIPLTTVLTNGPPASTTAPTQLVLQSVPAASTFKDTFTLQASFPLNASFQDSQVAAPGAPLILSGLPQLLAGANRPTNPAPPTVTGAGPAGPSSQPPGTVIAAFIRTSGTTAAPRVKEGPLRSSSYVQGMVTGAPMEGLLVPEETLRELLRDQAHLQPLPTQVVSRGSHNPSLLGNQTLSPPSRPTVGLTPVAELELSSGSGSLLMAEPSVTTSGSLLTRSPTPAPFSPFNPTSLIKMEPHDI
Chain of ETV1 (P50549 whole entry): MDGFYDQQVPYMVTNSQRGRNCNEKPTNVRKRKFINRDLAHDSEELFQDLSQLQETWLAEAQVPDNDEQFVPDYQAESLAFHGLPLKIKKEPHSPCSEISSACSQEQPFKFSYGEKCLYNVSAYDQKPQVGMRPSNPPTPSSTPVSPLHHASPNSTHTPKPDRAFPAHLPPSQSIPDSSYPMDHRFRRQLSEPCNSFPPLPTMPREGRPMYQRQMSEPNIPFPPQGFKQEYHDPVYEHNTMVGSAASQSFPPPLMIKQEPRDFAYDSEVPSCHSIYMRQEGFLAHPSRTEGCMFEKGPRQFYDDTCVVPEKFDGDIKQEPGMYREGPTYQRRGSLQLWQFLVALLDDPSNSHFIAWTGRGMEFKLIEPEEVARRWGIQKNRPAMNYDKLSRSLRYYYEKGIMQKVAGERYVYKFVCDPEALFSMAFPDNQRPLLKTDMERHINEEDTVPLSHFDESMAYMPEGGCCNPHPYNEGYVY
Chain of ETV6 (P41212 whole entry): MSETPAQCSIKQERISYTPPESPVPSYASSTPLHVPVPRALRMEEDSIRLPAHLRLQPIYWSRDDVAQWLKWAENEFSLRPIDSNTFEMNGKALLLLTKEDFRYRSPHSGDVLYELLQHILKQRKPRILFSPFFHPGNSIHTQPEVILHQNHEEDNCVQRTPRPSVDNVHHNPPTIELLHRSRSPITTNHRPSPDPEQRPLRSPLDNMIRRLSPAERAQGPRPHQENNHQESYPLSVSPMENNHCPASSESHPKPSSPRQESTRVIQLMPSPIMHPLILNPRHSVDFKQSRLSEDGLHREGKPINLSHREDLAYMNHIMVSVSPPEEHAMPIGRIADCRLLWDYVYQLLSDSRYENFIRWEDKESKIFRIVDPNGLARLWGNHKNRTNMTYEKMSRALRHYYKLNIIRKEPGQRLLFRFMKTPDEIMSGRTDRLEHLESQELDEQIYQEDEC
Chain of ETV5 (P41161 whole entry): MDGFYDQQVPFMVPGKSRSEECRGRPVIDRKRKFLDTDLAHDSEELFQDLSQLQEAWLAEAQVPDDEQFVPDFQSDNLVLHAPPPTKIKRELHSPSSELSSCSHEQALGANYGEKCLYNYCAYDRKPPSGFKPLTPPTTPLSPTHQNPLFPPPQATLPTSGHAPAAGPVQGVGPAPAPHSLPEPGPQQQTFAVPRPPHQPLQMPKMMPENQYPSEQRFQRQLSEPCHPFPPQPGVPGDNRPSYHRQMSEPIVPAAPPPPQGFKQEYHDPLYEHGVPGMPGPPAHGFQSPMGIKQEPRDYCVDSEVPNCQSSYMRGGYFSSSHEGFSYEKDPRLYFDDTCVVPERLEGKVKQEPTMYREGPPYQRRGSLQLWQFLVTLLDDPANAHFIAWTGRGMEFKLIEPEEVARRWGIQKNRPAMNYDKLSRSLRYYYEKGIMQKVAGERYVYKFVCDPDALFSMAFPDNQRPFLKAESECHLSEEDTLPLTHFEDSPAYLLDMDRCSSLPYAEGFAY
Chain of CRX (O43186 whole entry): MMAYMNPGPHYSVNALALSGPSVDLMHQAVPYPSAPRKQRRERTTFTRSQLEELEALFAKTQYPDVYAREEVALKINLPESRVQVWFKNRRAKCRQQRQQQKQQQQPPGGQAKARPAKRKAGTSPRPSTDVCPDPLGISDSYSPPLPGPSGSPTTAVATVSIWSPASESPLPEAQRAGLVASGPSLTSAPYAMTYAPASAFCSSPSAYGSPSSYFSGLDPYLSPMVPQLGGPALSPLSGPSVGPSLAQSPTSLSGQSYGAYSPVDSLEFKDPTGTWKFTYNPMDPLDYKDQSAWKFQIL

TTTTGA
binding signal (FEV): 1 fold enrichment (6-mer frequency, TF over GST control) | binding signal (ETV5): 1.19 fold enrichment (6-mer frequency, TF over GST control) | binding signal (HSF1): 1.12 fold enrichment (6-mer frequency, TF over GST control) | binding signal (SPIC): 1.21 fold enrichment (6-mer frequency, TF over GST control) | binding signal (ELF4): 1.19 fold enrichment (6-mer frequency, TF over GST control) | binding signal (ELK4): 1.22 fold enrichment (6-mer frequency, TF over GST control) | binding signal (ETV2): 1.2 fold enrichment (6-mer frequency, TF over GST control) | binding signal (ELF3): 1.25 fold enrichment (6-mer frequency, TF over GST control) | binding signal (CRX): 1.17 fold enrichment (6-mer frequency, TF over GST control) | binding signal (ETV1): 1.13 fold enrichment (6-mer frequency, TF over GST control) | binding signal (ERF): 1.15 fold enrichment (6-mer frequency, TF over GST control) | binding signal (ETV3L): 1.07 fold enrichment (6-mer frequency, TF over GST control) | binding signal (ETS2): 1.07 fold enrichment (6-mer frequency, TF over GST control) | binding signal (SPDEF): 1.05 fold enrichment (6-mer frequency, TF over GST control) | binding signal (ETV7): 1.02 fold enrichment (6-mer frequency, TF over GST control) | binding signal (ELF5): 1 fold enrichment (6-mer frequency, TF over GST control) | binding signal (ETV3): 1.03 fold enrichment (6-mer frequency, TF over GST control) | binding signal (ETV6): 1.04 fold enrichment (6-mer frequency, TF over GST control)
